PubChem BioAssay (Tox21)
Results filed as inconclusive are left out. Active and inactive are the calls of the source. The call rests on the fitted dose curve; in most records, active means well fitted curve in the direction sought with a large enough effect in the repeat runs; inconclusive means weak or mixed curves; inactive means no such curve, though single readings can be large; an effect the other way counts as inactive or inconclusive.

What was measured:
[1] = qHTS RealTime-Glo MT Cell Viability Assay in HepG2 cells - 24 hour (AID 1224867); further: nearly all actives have a fitted effect of over 50% in size
Procedure, shortened: (§1)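 HepG2 cells (600/well) were dispensed with RealTime-Glo reagents, incubated 5 h at 37 °C, then treated with compounds in DMSO for up to 40 h. Nonlytic NanoLuc luminescence reflecting viable cells was read at each stated time point.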

[2] = qHTS RealTime-Glo MT Cell Viability Assay in HEK293 cells - 32 hour (AID 1224868); further: top concentration of the series differs between compounds; nearly all actives have a fitted effect of over 50% in size
Procedure, shortened: (§2)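 HEK293 cells seeded with NanoLuc/prosubstrate reagent, rested 5 h at 37 C, then dosed and kept at 37 C up to 40 h. Nonlytic real-time luminescence from viable cells read at 0, 8, 16, 24, 32 and 40 h.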

[3] = A CellTox Green Cytotoxicity Assay to monitor cytotoxicity in HEK293 cells - 0 hour (AID 1224869); further: nearly all actives have a fitted effect of over 50% in size; further: potency means the concentration at half of the fitted maximal effect
Procedure, shortened: (§3)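 Seeding of HEK293 cells together with cytotoxicity dye preceded a 5 h incubation at 37 C/5% CO2. Test compounds in DMSO were then added and fluorescence monitored across 40 h.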

[4] = qHTS RealTime-Glo MT Cell Viability Assay in HepG2 cells - 40 hour (AID 1224870); further: nearly all actives have a fitted effect of over 50% in size
Procedure, shortened: (§4)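 HepG2 cells (600/well) mixed with RealTime-Glo MT reagent, settled 5 h at 37 C/5% CO2 before compound addition. Nonlytic NanoLuc luminescence from viable-cell prosubstrate reduction read repeatedly during 40 h treatment at 37 C.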

[5] = A CellTox Green Cytotoxicity Assay to monitor cytotoxicity in HEK293 cells - 40 hour (AID 1224871); further: nearly all actives have a fitted effect of over 45% in size; further: potency means the concentration at half of the fitted maximal effect
Procedure, shortened: as §3

[6] = qHTS RealTime-Glo MT Cell Viability Assay in HEK293 cells - 16 hour (AID 1224872)
Procedure, shortened: as §2

[7] = qHTS RealTime-Glo MT Cell Viability Assay in HepG2 cells - 8 hour (AID 1224873); further: nearly all actives have a fitted effect of over 55% in size
Procedure, shortened: as §4

[8] = qHTS RealTime-Glo MT Cell Viability Assay in HEK293 cells - 40 hour (AID 1224874); conditions: RealTime-Glo luminescence; max response: hits give low values; further: nearly all actives have a fitted effect of over 50% in size
Procedure, shortened: (§5)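 Tox21 screen in HEK293 using RealTime-Glo MT chemistry, with cells and reagent co-dispensed. Luminescence proportional to viable cell number was captured at intervals during 40 h compound exposure at 37 C.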

[9] = A CellTox Green Cytotoxicity Assay to monitor cytotoxicity in HEK293 cells - 24 hour (AID 1224875); further: nearly all actives have a fitted effect of over 45% in size; further: potency means the concentration at half of the fitted maximal effect; on activity change: series mostly up to about 77 µM
Procedure, shortened: as §3

[10] = A CellTox Green Cytotoxicity Assay to monitor cytotoxicity in HepG2 cells - 16 hour (AID 1224876); further: nearly all actives have a fitted effect of over 45% in size; further: potency means the concentration at half of the fitted maximal effect
Procedure, shortened: (§6)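 Nonlytic assay: viable cells exclude the dye, so fluorescence scales with cell death. HepG2 at 600 cells/well, compounds added after 5 h, signal read across 40 h.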

[11] = A CellTox Green Cytotoxicity Assay to monitor cytotoxicity in HepG2 cells - 24 hour (AID 1224878); further: nearly all actives have a fitted effect of over 45% in size; further: potency means the concentration at half of the fitted maximal effect
Procedure, shortened: as §6

[12] = A CellTox Green Cytotoxicity Assay to monitor cytotoxicity in HepG2 cells - 40 hour (AID 1224879); further: nearly all actives have a fitted effect of over 40% in size; further: potency means the concentration at half of the fitted maximal effect
Procedure, shortened: as §6

[13] = qHTS RealTime-Glo MT Cell Viability Assay in HEK293 cells - 0 hour (AID 1224880)
Procedure, shortened: as §5

[14] = A CellTox Green Cytotoxicity Assay to monitor cytotoxicity in HepG2 cells - 0 hour (AID 1224882); further: nearly all actives have a fitted effect of over 35% in size; further: potency means the concentration at half of the fitted maximal effect
Procedure, shortened: as §6

[15] = A CellTox Green Cytotoxicity Assay to monitor cytotoxicity in HepG2 cells - 32 hour (AID 1224883); further: nearly all actives have a fitted effect of over 50% in size; further: potency means the concentration at half of the fitted maximal effect
Procedure, shortened: as §6

[16] = qHTS RealTime-Glo MT Cell Viability Assay in HepG2 cells - 16 hour (AID 1224885); further: nearly all actives have a fitted effect of over 50% in size
Procedure, shortened: as §1

[17] = qHTS RealTime-Glo MT Cell Viability Assay in HEK293 cells - 24 hour (AID 1224886)
Procedure, shortened: as §2

[18] = qHTS RealTime-Glo MT Cell Viability Assay in HepG2 cells - 32 hour (AID 1224877); further: nearly all actives have a fitted effect of over 55% in size
Procedure, shortened: as §1

[19] = A CellTox Green Cytotoxicity Assay to monitor cytotoxicity in HEK293 cells - 32 hour (AID 1224881); further: nearly all actives have a fitted effect of over 40% in size
Procedure, shortened: as §3

[20] = A CellTox Green Cytotoxicity Assay to monitor cytotoxicity in HEK293 cells - 8 hour (AID 1224884); further: nearly all actives have a fitted effect of over 35% in size; further: potency means the concentration at half of the fitted maximal effect
Procedure, shortened: as §3
On the % scale 0 is the no-effect control and ±100 the full control effect.

CCCCOC(=O)C(C)OC(=O)CCC (centres undefined)
inactive: outcome [1] | Potency [2] | Potency [3] | outcome [4] | Potency [5] | Potency [6] | outcome [7] | max response [8] 13% | Potency [9] | Potency [10] | Potency [11] | Potency [12] | outcome [13] | Potency [14] | Potency [15] | outcome [16] | Potency [17]

CC(C)C(=O)c1ccccc1
inactive: outcome [1] | Potency [2] | Potency [3] | outcome [4] | Potency [5] | outcome [7] | max response [8] -17.8% | Potency [9] | Potency [10] | outcome [18] | Potency [11] | Potency [12] | outcome [13] | Potency [19] | Potency [14] | Potency [15] | Potency [20] | outcome [16] | Potency [17]

CNCc1ccccc1
inactive: outcome [1] | Potency [2] | Potency [3] | outcome [4] | Potency [5] | Potency [6] | outcome [7] | max response [8] -3.32% | Potency [9] | Potency [10] | Potency [11] | Potency [12] | Potency [19] | Potency [14] | Potency [15] | outcome [16] | Potency [17]

O=C1OC(=O)c2ccccc21
inactive: outcome [1] | Potency [2] | Potency [3] | outcome [4] | Potency [5] | Potency [6] | outcome [7] | max response [8] -12.4% | Potency [9] | Potency [10] | Potency [11] | Potency [12] | Potency [14] | Potency [15] | Potency [20] | outcome [16] | Potency [17]

CC(=O)Nc1ncc([N+](=O)[O-])s1
inactive: outcome [1] | Potency [2] | Potency [3] | outcome [4] | Potency [5] | Potency [6] | outcome [7] | max response [8] 0.8% | Potency [9] | outcome [18] | Potency [11] | Potency [12] | Potency [19] | Potency [15] | outcome [16] | Potency [17]

CCCCCCCCC(=O)OCC
inactive: outcome [1] | Potency [2] | Potency [3] | outcome [4] | Potency [5] | Potency [6] | outcome [7] | max response [8] 9.15% | Potency [9] | Potency [10] | Potency [11] | Potency [12] | Potency [14] | Potency [15] | Potency [20] | outcome [16] | Potency [17]

C[C@H]1O[C@H](O[C@H]2[C@H](O)[C@@H](O)[C@@H](O[C@H]3[C@H](O)[C@@H](O)[C@H](O)O[C@@H]3CO)O[C@@H]2CO)[C@H](O)[C@@H](O)[C@@H]1N[C@H]1C=C(CO)[C@@H](O)[C@H](O)[C@H]1O
inactive: outcome [1] | Potency [2] | Potency [3] | outcome [4] | Potency [5] | outcome [7] | max response [8] 6.78% | Potency [9] | Potency [10] | outcome [18] | Potency [11] | Potency [12] | outcome [13] | Potency [19] | Potency [14] | Potency [15] | Potency [20] | outcome [16] | Potency [17]

Cn1c(=O)c2c(ncn2CC2OCCO2)n(C)c1=O
inactive: outcome [1] | Potency [2] | Potency [3] | outcome [4] | Potency [5] | Potency [6] | outcome [7] | max response [8] 7.08% | Potency [9] | Potency [10] | Potency [11] | Potency [12] | outcome [13] | Potency [19] | Potency [14] | Potency [15] | Potency [20] | outcome [16] | Potency [17]

O=c1[nH]c(=O)c2[nH]c(=O)[nH]c2[nH]1
inactive: activity change, negative = cytotoxicity [1] 1.41% [at 6.97 µM] | activity change, negative = cytotoxic [2] 9.11% [at 6.97 µM] | cytotoxicity [3] -14.8% [at 6.97 µM] | activity change, negative = cytotoxic [4] 0.76% [at 6.97 µM] | cytotoxicity increase [5] -13.3% [at 6.97 µM] | viability change, negative = cytotoxic [7] 1.36% [at 6.97 µM] | max response [8] 10.6% | activity change [9] -9.62% [at 6.97 µM, hits give high values] | cytotoxicity increase [10] -0.724% [at 6.97 µM] | activity change, negative = cytotoxic [18] 0.932% [at 6.97 µM] | cytotoxicity [11] -0.222% [at 6.97 µM] | cytotoxicity increase [12] 1.9% [at 6.97 µM] | activity change, negative = cytotoxicity [13] 1.84% [at 6.97 µM] | cytotoxicity increase [19] -13.1% [at 6.97 µM] | cytotoxicity [14] -5.08% [at 6.97 µM] | cytotoxicity increase [15] -0.415% [at 6.97 µM] | cytotoxicity increase [20] -15.5% [at 6.97 µM] | activity change, negative = cytotoxic [16] 0.919% [at 6.97 µM] | activity change, negative = cytotoxicity [17] 8.57% [at 6.97 µM]

O=C(/C=C/c1ccccc1)NCCO
active: Potency [3] 9.52 µM | Potency [5] 7.56 µM | Potency [9] 6.01 µM | Potency [10] 9.52 µM | Potency [11] 6.74 µM | Potency [12] 6.01 µM | Potency [14] 6.01 µM | Potency [15] 8.49 µM | Potency [20] 9.52 µM
inactive: outcome [1] | Potency [2] | outcome [4] | Potency [6] | outcome [7] | max response [8] -3.72% | outcome [16] | Potency [17]

CCCCCCCCOC(C)=O
inactive: outcome [1] | Potency [2] | Potency [3] | outcome [4] | Potency [5] | outcome [7] | max response [8] 7.81% | Potency [9] | Potency [10] | outcome [18] | Potency [11] | Potency [12] | outcome [13] | Potency [19] | Potency [14] | Potency [15] | Potency [20] | outcome [16] | Potency [17]

Cc1oc(=O)oc1CN1CCN(c2cc3c(cc2F)c(=O)c(C(=O)O)c2n3C(C)S2)CC1 (centres undefined)
inactive: outcome [1] | Potency [2] | Potency [3] | outcome [4] | Potency [5] | Potency [6] | outcome [7] | max response [8] 5.9% | Potency [9] | outcome [18] | outcome [13] | Potency [19] | Potency [14] | Potency [20] | outcome [16] | Potency [17]
active: Potency [11] 0.535 µM

CCN(Cc1cccc(S(=O)(=O)O)c1)c1ccccc1
inactive: outcome [1] | Potency [2] | Potency [3] | outcome [4] | Potency [5] | outcome [7] | max response [8] 0.413% | Potency [9] | Potency [10] | outcome [18] | Potency [11] | Potency [12] | outcome [13] | Potency [19] | Potency [14] | Potency [15] | Potency [20] | outcome [16] | Potency [17]

SCCSCCS
inactive: outcome [1] | Potency [2] | Potency [3] | outcome [4] | Potency [5] | Potency [6] | outcome [7] | max response [8] -1.15% | Potency [9] | Potency [10] | Potency [11] | Potency [12] | outcome [13] | Potency [19] | Potency [14] | Potency [15] | Potency [20] | outcome [16] | Potency [17]

C=C(C)[C@@H]1CC[C@@H](C)C[C@@H]1O
inactive: outcome [1] | Potency [2] | Potency [3] | outcome [4] | Potency [5] | Potency [6] | outcome [7] | max response [8] 0.357% | Potency [9] | Potency [10] | Potency [11] | Potency [12] | outcome [13] | Potency [19] | Potency [14] | Potency [15] | outcome [16] | Potency [17]
